Data as given in PubChem BioAssay (NCATS).
Results filed as inconclusive are left out. Unmarked numbers belong to inactive results. Active and inactive are the calls of the source. Calls follow the shape of the dose curve; as a rule, active = well fitted activation curve with a large enough effect; inconclusive = small, poorly fitted or top-dose-only effect; inactive = no such curve, though single readings can be large or run the other way.

Biological target: Cellular tumor antigen p53 (Homo sapiens) (UniProt P04637)
Test: Primary qHTS for small molecule compounds that upregulate eGFP-tagged delta133p53alpha (in N-terminal) cells. (AID 2060322); also: nearly all actives have a fitted effect of over 75% in size;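 as to activation: cells pre-induced with doxycycline then dosed without doxycycline; series mostly up to about 56 µM; 0% = DMSO vehicle and 100% = reference activator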
Conditions: NCI-H358 eGFP-delta133p53alpha fluorescence, 24 h; activation: stronger effect = higher value
How it was run: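 NCI-H358 cells pre-induced 24 h with 10 ng/ml doxycycline for eGFP-delta133p53alpha, plated dox-free and exposed 24 h at 37C to titrated compounds. Fixed, Hoechst-stained; gated GFP peak intensity by laser scanning cytometry, normalized to DMSO (0%) and 57.5 uM 5-azacytidine (100%).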
Potency is read from the fitted curve at half-maximal effect.

Cellular tumor antigen p53 (Homo sapiens), sequence (P04637 whole entry, looked up): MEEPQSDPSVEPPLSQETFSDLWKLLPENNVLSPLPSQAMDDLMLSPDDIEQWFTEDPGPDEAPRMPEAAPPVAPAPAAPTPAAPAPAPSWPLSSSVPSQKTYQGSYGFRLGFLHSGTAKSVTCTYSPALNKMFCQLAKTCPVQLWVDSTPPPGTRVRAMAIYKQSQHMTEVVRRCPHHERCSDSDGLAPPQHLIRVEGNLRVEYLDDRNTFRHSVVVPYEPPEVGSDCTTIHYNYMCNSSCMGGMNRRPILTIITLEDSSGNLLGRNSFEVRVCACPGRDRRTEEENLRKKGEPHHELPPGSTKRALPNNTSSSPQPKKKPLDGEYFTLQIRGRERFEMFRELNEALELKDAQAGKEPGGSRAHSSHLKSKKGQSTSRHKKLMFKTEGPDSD

Row | Compound | activation [%] | Potency
1 | CCn1cc(C(=O)O)c(=O)c2cnc(N3CCNCC3)nc21 | 0.837 | 
2 | Nc1ccccc1NC(=O)CCCCCCC(=O)Nc1ccccc1 | -13.4 | 
3 | CCN1CCCC1CN (stereo not drawn) | 3.35 | 
4 | CC[N+](C)(CC)CCOC(=O)C(O)(c1ccccc1)C1CCCCC1 (stereo not drawn) | -16.7 | 
5 | Cn1cc(C=CC(=O)c2cccc(F)c2)cc1C=CC(=O)NO |  | 38.5 µM (active)
6 | CCOC(=O)c1cccc(N)c1 | -1.67 | 
7 | C[C@@H]1[C@H](O)[C@@H](C)C=CC=CC=CC=CC=CC=CC=C[C@H](O[C@@H]2O[C@H](C)[C@H](O)[C@H](N)[C@@H]2O)C[C@@H]2O[C@](O)(C[C@@H](O)C[C@@H](O)[C@H](O)CC[C@@H](O)C[C@@H](O)CC(=O)O[C@H]1C)C[C@H](O)[C@@H]2C(=O)O | -1.15 | 
8 | NC(=O)NNc1ccccc1 | 0.565 | 
9 | C[C@@H]1[C@H](C)CC[C@]2(C(=O)O)CC[C@]3(C)C(=CC[C@@H]4[C@@]5(C)CC[C@H](O)C(C)(C)[C@H]5CC[C@]43C)[C@@H]12 | -12.8 | 
10 | N/C(=N\N=C\c1ccc(Cl)cc1)N/N=C/c1ccc(Cl)cc1 | 0 | 
11 | Nc1cccc(-c2csc(NC(=O)CCCCCCC(=O)NO)n2)c1 | 139 | 
12 | Cc1ccc(NC2=CC(=O)c3sc(C)nc3C2=O)cc1 |  | 3.85 µM (active)
13 | CCOC(=O)[C@H](CCc1ccccc1)N[C@@H](C)C(=O)N1Cc2cc(OC)c(OC)cc2C[C@H]1C(=O)O | -5.86 | 
